Laboratory results: PubChem BioAssay AID1159580 (chemical genetic matrix, 2015)
Several values for one entry are separate records, joined by “and”; a condition that tells them apart may be missing. Identical values can stand only once. Hit rate of the full screen: of about 5,500 compounds, about 2,000 (36%) were called active. About 18% were inconclusive and are not listed. Cut-off read from the data, not from the text of the source: active = normalized growth mostly below about 0.91 (no sharp cut-off); inconclusive = no clear call, values can overlap the other calls; inactive = mostly above about 0.92. Some of the results follow.

Test: chemical genetic growth profiling, strain panel (AID 1159580);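 note: tested at 20 µM; growth read once vehicle control cultures reached saturation at 30 °C; 1 = growth at the plate median or of vehicle wells; lower values mean less growth of the strain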
Details: S. cerevisiae deletion strains, growth OD

Measured: normalized growth

CC(=O)Oc1ccc2c(c1OC(C)=O)OCC1(O)Cc3c(cc(OC(C)=O)c(OC(C)=O)c3OC(C)=O)C21 (configuration not stated)
inactive: locus YAL013W, strain DEP1, stronger effect = lower value 1.02 | locus YAL021C, strain ccr4, stronger effect = lower value 0.948 | locus YAL026C, strain drs2, stronger effect = lower value 1.03 | locus YAL030W, strain snc1, stronger effect = lower value 1.01 | locus YBL061C, strain skt5, stronger effect = lower value 1.01 | locus YBR009C, strain hhf1, stronger effect = lower value 1.01 | locus YBR021W, strain FUR4, stronger effect = lower value 1.02 | locus YBR023C, strain chs3, stronger effect = lower value 0.988 | locus YBR171W, strain sec66, stronger effect = lower value 1.02 | locus YBR229C, strain ROT2, stronger effect = lower value 1.01 | locus YBR231C, strain swc5, stronger effect = lower value 0.975 | locus YBR279W, strain paf1, stronger effect = lower value 0.99 | locus YCL011C, strain gbp2, stronger effect = lower value 0.997 | locus YCL016C, strain dcc1, stronger effect = lower value 0.982 | locus YCL029C, strain bik1, stronger effect = lower value 0.978 | locus YCL061C, strain MRC1, stronger effect = lower value 1 | locus YCL069W, strain vba3, stronger effect = lower value 1.03 | locus YCR088W, strain abp1, stronger effect = lower value 1.02 | locus YDL005C, strain med2, stronger effect = lower value 1.01 | locus YDL035C, strain GPR1, stronger effect = lower value 1.01 | locus YDL040C, strain nat1, stronger effect = lower value 1.01 | locus YDL074C, strain BRE1, stronger effect = lower value 0.973 | locus YDL101C, strain DUN1, stronger effect = lower value 0.943 | locus YDL134C, strain PPH21, stronger effect = lower value 0.997 | locus YDL185W, strain tfp1, stronger effect = lower value 0.955 | locus YDL192W, strain arf1, stronger effect = lower value 1.01 | locus YDR001C, strain nth1, stronger effect = lower value 1.02 | locus YDR069C, strain doa4, stronger effect = lower value 0.969 | locus YDR101C, strain arx1, stronger effect = lower value 1.04 | locus YDR137W, strain rgp1, stronger effect = lower value 1 | locus YDR159W, strain sac3, stronger effect = lower value 1.06 | locus YDR162C, strain NBP2, stronger effect = lower value 0.948 | locus YDR195W, strain ref2 1.01 | locus YDR297W, strain sur2, stronger effect = lower value 1 | locus YDR318W, strain mcm21, stronger effect = lower value 1.02 | locus YDR334W, strain swr1, stronger effect = lower value 1.02 | locus YDR335W, strain msn5, stronger effect = lower value 0.998 | locus YDR388W, stronger effect = lower value 0.996 | locus YDR392W, strain spt3, stronger effect = lower value 0.923 | locus YDR502C, strain sam2, stronger effect = lower value 1 | locus YEL003W, strain gim4, stronger effect = lower value 1 | locus YEL037C, strain rad23, stronger effect = lower value 1.01 | locus YEL061C, strain CIN8 (second series), stronger effect = lower value 1.01 | locus YER015W, strain faa2, stronger effect = lower value 0.974 | locus YER016W, strain bim1, stronger effect = lower value 1.02 | locus YER110C, stronger effect = lower value 0.991 | locus YER111C, strain swi4, stronger effect = lower value 0.999 | locus YER155C, strain BEM2 (second series), stronger effect = lower value 1.02 | locus YER155C, strain BEM2, stronger effect = lower value 1.02 | locus YER167W, strain BCK2, stronger effect = lower value 1.01 | locus YFR010W, strain ubp6, stronger effect = lower value 1.02 | locus YGL078C, strain dbp3, stronger effect = lower value 0.983 | locus YGL086W, strain mad1, stronger effect = lower value 0.986 | locus YGL167C, strain pmr1, stronger effect = lower value 0.995 | locus YGL173C, strain kem1, stronger effect = lower value 1.02 | locus YGL227W, strain vid30, stronger effect = lower value 1.02 | locus YGL240W, strain doc1, stronger effect = lower value 1.07 | locus YGL248W, strain PDE1, stronger effect = lower value 0.965 | locus YGL253W, strain hxk2, stronger effect = lower value 1.04 | locus YGR135W, strain pre9, stronger effect = lower value 0.949 | locus YGR229C, strain SMI1, stronger effect = lower value 1.07 | locus YGR252W, strain gcn5, stronger effect = lower value 1.11 | locus YHR013C, strain ard1, stronger effect = lower value 0.981 | locus YHR027C, strain rpn1, stronger effect = lower value 1 | locus YHR030C, strain SLT2, stronger effect = lower value 1.01 and 1.06 | locus YHR079C, strain IRE1 (second series), stronger effect = lower value 0.987 | locus YHR079C, strain IRE1, stronger effect = lower value 1.08 | locus YHR094C, strain hxt1, stronger effect = lower value 1 | locus YHR129C, strain ARP1, stronger effect = lower value 1.01 | locus YHR142W, strain chs7, stronger effect = lower value 1 | locus YHR200W, strain rpn10, stronger effect = lower value 0.983 | locus YIL066C, strain RNR3, stronger effect = lower value 0.97 | locus YIL073C, strain SPO22, stronger effect = lower value 0.794 | locus YIL125W, strain kgd1, stronger effect = lower value 0.993 | locus YIR030C, strain dcg1, stronger effect = lower value 0.986 | locus YJL092W, strain hpr5, stronger effect = lower value 1.01 | locus YJL095W, strain BCK1 (second series), stronger effect = lower value 1 | locus YJL095W, strain BCK1, stronger effect = lower value 0.947 and 1.06 | locus YJL115W, strain asf1, stronger effect = lower value 1.01 | locus YJL129C, strain trk1, stronger effect = lower value 1.03 | locus YJL134W, strain LCB3, stronger effect = lower value 1 | locus YJL154C, strain vps35, stronger effect = lower value 1.01 | locus YJL164C, strain tpk1, stronger effect = lower value 0.98 | locus YJL166W, strain qcr8, stronger effect = lower value 1.01 | locus YJL168C, strain set2, stronger effect = lower value 0.997 | locus YJL187C, strain SWE1 (second series), stronger effect = lower value 0.873 | locus YJL187C, strain SWE1, stronger effect = lower value 0.988 | locus YJR066W, strain TOR1, stronger effect = lower value 1.04 | locus YKL009W, strain mrt4, stronger effect = lower value 0.973 | locus YKL068W, stronger effect = lower value 0.994 | locus YKL085W, strain MDH1 (second series), stronger effect = lower value 0.976 | locus YKL085W, strain MDH1, stronger effect = lower value 0.976 | locus YKL160W, strain elf1, stronger effect = lower value 0.983 | locus YKL190W, strain CNB1, stronger effect = lower value 0.987 | locus YKR001C, strain vps1, stronger effect = lower value 1.04 | locus YKR026C, strain gcn3, stronger effect = lower value 1.02 | locus YKR091W, strain srl3, stronger effect = lower value 1.01 | locus YLL001W, strain dnm1, stronger effect = lower value 0.978 | locus YLL026W, stronger effect = lower value 1.01 | locus YLL041C, strain sdh2, stronger effect = lower value 1.02 | locus YLR027C, strain aat2, stronger effect = lower value 1.01 | locus YLR039C, strain RIC1, stronger effect = lower value 1.06 | locus YLR058C, strain SHM2, stronger effect = lower value 0.898 | locus YLR102C, strain apc9, stronger effect = lower value 0.981 | locus YLR113W, strain HOG1, stronger effect = lower value 1.04 | locus YLR221C, strain rsa3, stronger effect = lower value 1.03 | locus YLR258W, strain gsy2, stronger effect = lower value 1 | locus YLR262C, strain YPT6 (second series), stronger effect = lower value 1 | locus YLR268W, strain sec22, stronger effect = lower value 1.01 | locus YLR320W, strain mms22, stronger effect = lower value 1.03 | locus YLR330W, strain CHS5, stronger effect = lower value 1.02 | locus YLR342W, strain FKS1, stronger effect = lower value 1 | locus YLR357W, strain rsc2, stronger effect = lower value 1 | locus YLR370C, strain arc18, stronger effect = lower value 1.01 | locus YLR371W, strain rom2, stronger effect = lower value 0.997 | locus YLR384C, strain iki3, stronger effect = lower value 1.01 | locus YLR418C, strain cdc73, stronger effect = lower value 1.02 | locus YML016C, strain PPZ1, stronger effect = lower value 0.972 | locus YML032C, strain rad52, stronger effect = lower value 1 | locus YML120C, strain ndi1, stronger effect = lower value 0.983 | locus YML124C, strain tub3, stronger effect = lower value 0.988 | locus YMR058W, strain fet3, stronger effect = lower value 1.02 | locus YMR078C, strain ctf18, stronger effect = lower value 0.994 | locus YMR125W, strain sto1, stronger effect = lower value 0.989 | locus YMR129W, stronger effect = lower value 1.01 | locus YMR205C, strain PFK2, stronger effect = lower value 0.974 | locus YMR223W, strain ubp8, stronger effect = lower value 0.995 | locus YMR231W, strain pep5, stronger effect = lower value 1.01 | locus YMR263W, strain SAP30, stronger effect = lower value 1.01 | locus YMR307W, strain GAS1, stronger effect = lower value 1.06 | locus YNL067W, strain RPL9B, stronger effect = lower value 1.02 | locus YNL071W, strain lat1, stronger effect = lower value 1 | locus YNL183C, strain NPR1, stronger effect = lower value 1.03 | locus YNL209W, strain ssb2, stronger effect = lower value 0.973 | locus YNL233W, strain BNI4, stronger effect = lower value 1 | locus YNL248C, strain rpa49, stronger effect = lower value 1.04 | locus YNL250W, strain rad50, stronger effect = lower value 0.925 | locus YNL271C, strain bni1, stronger effect = lower value 0.976 | locus YNL298W, strain CLA4, stronger effect = lower value 1.01 | locus YNL307C, strain MCK1, stronger effect = lower value 0.998 | locus YNL322C, strain KRE1 (second series), stronger effect = lower value 1 | locus YNR049C, strain mso1, stronger effect = lower value 1.03 | locus YNR052C, strain pop2, stronger effect = lower value 0.988 | locus YOL006C, strain TOP1, stronger effect = lower value 0.743 | locus YOL012C, strain htz1 0.406 | locus YOL147C, strain pex11, stronger effect = lower value 0.999 | locus YOR001W, strain rrp6, stronger effect = lower value 1.06 | locus YOR061W, strain CKA2, stronger effect = lower value 0.981 | locus YOR069W, strain VPS5, stronger effect = lower value 1 | locus YOR070C, strain gyp1, stronger effect = lower value 1.01 | locus YOR080W, strain dia2, stronger effect = lower value 1 | locus YOR083W, strain WHI5, stronger effect = lower value 0.984 | locus YOR106W, strain vam3, stronger effect = lower value 0.955 | locus YOR136W, strain idh2, stronger effect = lower value 1.02 | locus YOR144C, strain elg1, stronger effect = lower value 1 | locus YOR184W, strain ser1, stronger effect = lower value 1.1 | locus YOR231W, strain MKK1, stronger effect = lower value 1.08 | locus YOR265W, strain rbl2, stronger effect = lower value 1.03 | locus YOR270C, strain vph1, stronger effect = lower value 1.07 | locus YOR290C, strain snf2, stronger effect = lower value 0.988 | locus YOR316C, strain cot1, stronger effect = lower value 0.987 | locus YPL051W, strain arl3, stronger effect = lower value 0.969 | locus YPL078C, strain atp4, stronger effect = lower value 0.991 | locus YPL106C, strain sse1, stronger effect = lower value 0.949 | locus YPL240C, strain hsp82, stronger effect = lower value 1.01 | locus YPL241C, strain CIN2, stronger effect = lower value 0.996 | locus YPL256C, strain CLN2, stronger effect = lower value 1.05 | locus YPR119W, strain clb2, stronger effect = lower value 0.996 | locus YPR141C, strain kar3, stronger effect = lower value 0.989 | locus YPR163C, strain tif3, stronger effect = lower value 1.01 | locus YPR167C, strain met16, stronger effect = lower value 1.01 | strain wtn01, stronger effect = lower value 0.992
